Active and inactive are the calls of the source.

The nature of assay [1]: optical density shifts of acrAB sulA E. coli – strain DRC41, OD650, 48 h, E. coli filamentation inducer project, primary screen (AID 1152).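 Note: E. coli MC1000 strain DRC41 lacking acrAB efflux pump and sulA.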 The settings on record: higher = more signal, called active from +8 up or from −8 down.
Assay [2] in a line: probe aLefty1 binding on compound microarray – biochemical, small-molecule microarray, 635/667 nm fluorescence, primary screen (AID 1153).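 Note: score merges spot fluorescence with signal-to-noise ratio from the scanned slide images.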 The settings on record: higher = more signal.
The nature of assay [3]: plasmodial surface anion channel blockers, osmotic lysis – cell-based, P. falciparum Indochina, OD700, 1 h, primary screen (AID 1154). As to conditions: P. falciparum Indochina infected RBC osmotic lysis, higher = more signal, called active from +8 up or from −8 down.
A short description of assay [4]: plasmodial surface anion channel blockers, osmotic lysis – cell-based, P. falciparum Indochina, OD700, 2 h, primary screen (AID 1155).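 Note: lysis reports solute entry through the parasite surface anion channel PSAC.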 As to conditions: P. falciparum Indochina infected erythrocytes, higher = more signal, called active from +8 up or from −8 down.
Assay [5] in a line: changes in parasitized red cell lysis, either direction – P. falciparum Indochina, OD700, 3 h, PSAC antagonist project, primary screen (AID 1156). The settings on record: P. falciparum-infected erythrocytes, osmotic lysis, higher = more signal, called active from +8 up or from −8 down.
A short description of assay [6]: plasmodial surface anion channel blockers, osmotic lysis – cell-based, P. falciparum Indochina, OD700, 18 h, primary screen (AID 1157). The settings on record: P. falciparum Indochina infected erythrocytes, osmotic lysis OD700, 18 h; higher = more signal, called active from +8 up or from −8 down.
Assay [7] is described as follows: S6 kinase pathway phospho-S6 level changes – cell-based, A549, cytoblot, luminescence, serum-stimulated, primary screen (AID 1158).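 Note: serum-stimulated A549 lung adenocarcinoma cells; signal is phosphorylated S6 detected by cytoblot immunostaining with HRP secondary.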 As to conditions: 5 h, higher = more signal.
Assay [8] deals with NADPH oxidase 2 (Homo sapiens) (UniProt P04839). Description: compounds shifting NOX2 Amplex Red fluorescence – cell-based, HEK293-NOX2, PMA-stimulated, NOX inhibitor project, primary screen (AID 1159). Note: test concentration not given here. The settings on record: 45 min, higher = more signal, called active from +8 up or from −8 down.
Sequence of NADPH oxidase 2 (Homo sapiens) (P04839 whole entry, looked up): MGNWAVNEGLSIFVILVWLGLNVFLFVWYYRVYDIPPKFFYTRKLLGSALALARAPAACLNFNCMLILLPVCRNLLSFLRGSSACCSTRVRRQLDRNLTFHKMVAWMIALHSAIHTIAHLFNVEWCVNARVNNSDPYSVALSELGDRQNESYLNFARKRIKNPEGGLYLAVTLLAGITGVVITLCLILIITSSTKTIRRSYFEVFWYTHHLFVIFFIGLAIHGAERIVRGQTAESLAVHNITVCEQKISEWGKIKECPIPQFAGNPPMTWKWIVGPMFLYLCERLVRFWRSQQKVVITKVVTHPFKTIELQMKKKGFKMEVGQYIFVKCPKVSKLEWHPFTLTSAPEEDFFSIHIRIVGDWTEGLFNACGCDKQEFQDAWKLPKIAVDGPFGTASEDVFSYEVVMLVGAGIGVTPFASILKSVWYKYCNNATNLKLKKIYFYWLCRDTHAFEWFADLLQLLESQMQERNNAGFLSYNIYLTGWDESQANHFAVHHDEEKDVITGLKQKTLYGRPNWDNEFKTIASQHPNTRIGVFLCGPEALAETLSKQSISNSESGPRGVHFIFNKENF
The target in assay [9] is NADPH oxidase 4 (Homo sapiens) (UniProt Q9NPH5). Put plainly: compounds shifting NOX4 Amplex Red fluorescence – cell-based, HEK293-NOX4, tetracycline-induced, NOX inhibitor project, primary screen (AID 1160). The settings on record: HEK293-NOX4, Amplex Red H2O2 fluorescence, 45 min; higher = more signal, called active from +8 up or from −8 down.
Sequence of NADPH oxidase 4 (Homo sapiens) (Q9NPH5 whole entry, looked up): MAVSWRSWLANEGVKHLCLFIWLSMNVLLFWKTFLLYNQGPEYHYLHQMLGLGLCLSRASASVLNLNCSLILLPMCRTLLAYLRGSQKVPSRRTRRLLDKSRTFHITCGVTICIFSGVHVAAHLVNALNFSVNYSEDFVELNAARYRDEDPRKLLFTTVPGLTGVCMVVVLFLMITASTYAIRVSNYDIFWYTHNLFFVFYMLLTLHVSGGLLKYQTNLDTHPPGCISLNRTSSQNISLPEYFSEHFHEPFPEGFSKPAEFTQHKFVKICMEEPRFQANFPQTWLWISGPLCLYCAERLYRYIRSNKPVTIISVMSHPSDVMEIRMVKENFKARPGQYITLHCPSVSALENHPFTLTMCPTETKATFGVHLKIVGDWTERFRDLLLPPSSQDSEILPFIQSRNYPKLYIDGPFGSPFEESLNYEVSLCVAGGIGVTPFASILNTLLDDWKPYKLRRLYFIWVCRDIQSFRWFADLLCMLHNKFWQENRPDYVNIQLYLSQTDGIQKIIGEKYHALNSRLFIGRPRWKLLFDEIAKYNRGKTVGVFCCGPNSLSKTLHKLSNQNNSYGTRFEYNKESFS
For assay [10], the target named is NADPH oxidase 5 (Homo sapiens) (UniProt Q96PH1). Put plainly: compounds shifting NOX5 Amplex Red fluorescence – cell-based, HEK293-NOX5, NOX inhibitor project, primary screen (AID 1161). As to conditions: HEK293-NOX5, ionomycin, 45 min, higher = more signal.
Sequence of NADPH oxidase 5 (Homo sapiens) (Q96PH1 whole entry, looked up): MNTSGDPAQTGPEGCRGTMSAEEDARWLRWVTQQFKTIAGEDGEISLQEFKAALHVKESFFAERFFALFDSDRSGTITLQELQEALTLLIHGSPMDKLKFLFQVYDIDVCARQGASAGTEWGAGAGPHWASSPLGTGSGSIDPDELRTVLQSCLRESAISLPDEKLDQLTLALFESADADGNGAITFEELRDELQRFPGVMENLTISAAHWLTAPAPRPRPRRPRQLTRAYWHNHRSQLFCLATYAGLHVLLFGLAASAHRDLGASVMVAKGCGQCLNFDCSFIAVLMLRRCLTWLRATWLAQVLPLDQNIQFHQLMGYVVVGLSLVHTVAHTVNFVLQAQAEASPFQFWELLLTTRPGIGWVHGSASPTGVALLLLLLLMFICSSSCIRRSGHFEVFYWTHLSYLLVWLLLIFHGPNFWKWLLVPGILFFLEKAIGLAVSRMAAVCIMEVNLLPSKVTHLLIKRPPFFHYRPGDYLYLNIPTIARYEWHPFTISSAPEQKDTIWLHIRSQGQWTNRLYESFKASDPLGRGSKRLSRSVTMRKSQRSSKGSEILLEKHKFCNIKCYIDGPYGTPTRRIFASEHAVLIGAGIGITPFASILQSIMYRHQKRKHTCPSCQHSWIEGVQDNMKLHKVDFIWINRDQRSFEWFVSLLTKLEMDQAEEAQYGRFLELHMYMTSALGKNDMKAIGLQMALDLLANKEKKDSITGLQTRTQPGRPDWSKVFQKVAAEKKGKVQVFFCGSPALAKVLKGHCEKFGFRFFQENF
Assay [11] can be described thus: compound effects on lung adenocarcinoma cell viability – A549, calcein-AM fluorescence, 48 h, basal, profiling panel (AID 1162). Note: test concentration not given here. As to conditions: higher = more signal.
Assay [12] is described as follows: compound effects on differentiated 3T3-L1 adipocyte viability – cell-based, 3T3-L1 adipocytes, calcein-AM fluorescence, 48 h, basal, profiling panel (AID 1163). Note: test concentration not given here. The settings on record: 3T3-L1 adipocytes viability, higher = more signal.
Assay [13] is described as follows: compound effects on hepatocellular carcinoma cell viability – HepG2, calcein-AM fluorescence, 48 h, basal, profiling panel (AID 1164). Note: test concentration not given here. The settings on record: higher = more signal.
Assay [14] in a line: compound effects on multiple myeloma cell viability – MM1S, calcein-AM fluorescence, 48 h, basal, profiling panel (AID 1165). Note: test concentration not given here. As to conditions: higher = more signal.
Assay [15] can be described thus: calcein-AM signal in unstimulated myeloma cells – cell-based, calcein-AM fluorescence, 48 h, PK04 Diversity Set, profiling panel (AID 1166).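 Note: cells grown under basal conditions without added stimulus; test concentration not given here.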 The settings on record: RPMI8226 myeloma viability, higher = more signal.
The nature of assay [16]: JC-1 mitochondrial signal, unstimulated HepG2 cells – cell-based, JC-1 fluorescence, 24 h, 100 nL compound, profiling panel (AID 1167). Note: test concentration not given here. As to conditions: HepG2 mitochondrial potential, higher = more signal.
A short description of assay [17]: JC-1 mitochondrial signal, unstimulated adipocytes – cell-based, JC-1 fluorescence, 3T3-L1 adipocytes, 24 h, 100 nL compound, profiling panel (AID 1168). Note: test concentration not given here. The settings on record: JC-1 mitochondrial fluorescence, higher = more signal, called active from +8 up or from −8 down.
A short description of assay [18]: JC-1 mitochondrial signal, unstimulated myeloma cells – cell-based, JC-1 fluorescence, RPMI8226, 24 h, 100 nL compound, profiling panel (AID 1169). Note: test concentration not given here. As to conditions: JC-1 mitochondrial potential fluorescence, higher = more signal.
Assay [19] is described as follows: JC-1 mitochondrial signal, unstimulated MM1S myeloma – cell-based, JC-1 fluorescence, 24 h, 100 nL compound, profiling panel (AID 1170). Note: test concentration not given here. The settings on record: MM1S mitochondrial potential, higher = more signal.
The nature of assay [20]: resazurin metabolic signal in A549 cells – cell-based, resazurin fluorescence, 24 h, PK04 Diversity Set, profiling panel (AID 1171). Note: test concentration not given here. As to conditions: A549 viability, higher = more signal, called active from +8 up or from −8 down. A general note: Resazurin is reduced to fluorescent resorufin, in cell work by metabolically active cells.

In the case of `CN(C)c1ccc(C(O)C2C=CC3C(=O)NC(=O)C3N2Nc2ccccn2)cc1` (stereo not given), the z-score in assay [1] was -1.5 (inactive); in assay [3] it was 0.85 (inactive); in assay [4] it was 0.123 (inactive); in assay [5], -0.693 (inactive); in [6], 0.408 (inactive); in [7] it was -0.888. The z-score in [8] was -2.21 (inactive); in [9], -4.43 (inactive); in assay [10] it was -4.16; in assay [11] it was -0.8; in assay [12] it was -0.358; in assay [13], -0.331. The z-score was -0.286 in [14]; -0.333 in assay [15]; -1.21 in [16]; -0.339 (inactive) in [17]; -0.492 in assay [18]; 0.468 in [19]. The z-score in assay [20] was -0.348 (inactive). The composite z-score in [2] turned out to be 0.201.

For `C[N+](C)(C)CCCC[C@@H]1NC(=O)[C@@H]2C[C@H](C(=O)NCCCCCCN)[C@H](c3cccc(OCCO)c3)N2C1=O`, the z-score in assay [1] was 0.0598 (inactive); in assay [3], 2.07 (inactive); in assay [4], 0.679 (inactive); in assay [5], 0.837 (inactive); in assay [6], 0.229 (inactive); in [7] it was 0.38. Besides, the z-score in [8] is 0.827 (inactive); in assay [9], 0.0305 (inactive); in assay [10], 0.559; in assay [11], -0.148; in [12] it was 1; in assay [13], 0.649. Besides, the z-score in assay [14] was 0.651; in assay [15], -0.013; in assay [16], 0.746; in [17], -0.17 (inactive); in assay [18], -0.711; in [19], 0.246. Moreover, the z-score in assay [20] was -0.518 (inactive). The composite z-score in assay [2] came out at 2.07.

For the compound `COCCOC(=O)N1C(=O)[C@@]2(c3ccccc31)[C@H](C(=O)NC[C@H](O)c1ccccc1)[C@H]1C(=O)O[C@H](c3ccccc3)[C@H](c3ccccc3)N1[C@@H]2c1ccc(O)cc1`, the z-score is 0.503 (inactive) in assay [1]; 1.89 (inactive) in assay [3]; 0.74 (inactive) in assay [4]; -0.0724 (inactive) in assay [5]; 0.786 (inactive) in assay [6]; 0.315 in [7]. Besides, the z-score is 1.22 (inactive) in assay [8]; 0.4 (inactive) in assay [9]; 0.855 in [10]; 0.0528 in assay [11]; 2.18 in [12]; -0.921 in assay [13]. Moreover, the z-score in assay [14] was -1.12; in assay [15], -3.46; in assay [16], -1.33; in assay [17] it was -0.221 (inactive); in assay [18] it was -1.32; in assay [19], -0.0503. In addition, the z-score in assay [20] is 0.0737 (inactive). In assay [2], the composite z-score was -0.671.

With `CCCCCCc1nc(Cc2cc(OC)c(OC)c(OC)c2)cc2c1[Si](C(C)C)(C(C)C)OC2`, the z-score in assay [1] was -0.56 (inactive); in assay [3] it was 0.88 (inactive); in assay [4], -0.221 (inactive); in [5] it was 0.908 (inactive); in assay [6], -0.718 (inactive); in assay [7], 0.552. For the same compound, the z-score was -4.01 (inactive) in assay [8]; -1.88 (inactive) in assay [9]; -5.31 in [10]; -1.79 in assay [11]; 0.5 in [12]; 0.0671 in assay [13]. For the same compound, the z-score in [14] is -3.02; in [15], -4.45; in assay [16], 0.785; in [17] it was 0.705 (inactive); in assay [18], -1.06; in assay [19], -0.48. The z-score in assay [20] is 1.64 (inactive). Besides, the composite z-score in [2] was -0.131.

For `COc1ccc(C(=O)Nc2ccc(CN3C(=O)[C@]4(O[C@H](CC(=O)N5Cc6ccccc6C[C@H]5CO)[C@@H]([Si](C)(C)c5ccc(OC)cc5)[C@@H]4C)c4ccccc43)cc2)cc1`, the z-score was -0.298 (inactive) in assay [1]; 3.15 (inactive) in assay [3]; 1.5 (inactive) in assay [4]; 1.15 (inactive) in assay [5]; 0.941 (inactive) in [6]; 0.383 in assay [7]. For the same compound, the z-score was 0.545 (inactive) in assay [8]; -0.307 (inactive) in assay [9]; 2.12 in assay [10]; -0.513 in assay [11]; 1.56 in [12]; 0.349 in assay [13]. The z-score is -1.6 in assay [14]; -0.786 in assay [15]; 0.705 in [16]; -0.212 (inactive) in assay [17]; -0.7 in assay [18]; -0.911 in assay [19]. The z-score in [20] was -1.96 (inactive). For the same compound, the composite z-score in assay [2] amounted to 0.0004.

Regarding `COC(=O)C1=CC(CCCO)=CC(c2ccc(CN3CCCC3)cc2)N(Cc2cccc(OC(F)(F)F)c2)C=C1C(=O)OC` (stereo not given), the z-score was -0.418 (inactive) in assay [1]; 0.119 (inactive) in assay [3]; -0.984 (inactive) in assay [4]; 0.456 (inactive) in [5]; -2.27 (inactive) in assay [6]; 1.38 in [7]. Also, the z-score in [8] is 0.439 (inactive); in [9], -0.351 (inactive); in [10], 0.628; in assay [11] it was 0.589; in [12], -0.0684; in assay [13], 1.34. Besides, the z-score in [14] is 1.04; in assay [15], -0.413; in assay [16], 3.57; in assay [17] it was 0.395 (inactive); in assay [18], 0.121; in assay [19] it was 0.593. Also, in assay [20], the z-score is -1.16 (inactive). In addition, in assay [2], the composite z-score came to 0.241.

On to `O=C(NCCN1CCOCC1)[C@@H]1c2ccccc2C(=O)N(Cc2ccccc2Cl)[C@H]1c1ccc(CO)cc1`, for which the z-score in [1] is 0.446 (inactive); in assay [3], 4.63 (inactive); in [4], 0.466 (inactive); in [5] it was 0.297 (inactive); in [6], 0.306 (inactive); in assay [7], -0.467. Besides, the z-score in assay [8] is -0.112 (inactive); in [9], 0.34 (inactive); in [10], -0.371; in assay [11], 0.53; in assay [12], -0.249; in assay [13], 1.15. Also, the z-score was -0.142 in [14]; 0.125 in [15]; 3.16 in assay [16]; 0.64 (inactive) in [17]; -0.695 in assay [18]; -0.408 in assay [19]. Also, in [20], the z-score is 0.59 (inactive). Besides, the composite z-score in assay [2] came out at 0.121.

Consider `COC(=O)[C@@H]1N=C(c2ccc(OCCCO)cc2)O[C@@H]1c1ccccc1`, for which the z-score is 0.813 (inactive) in assay [1]; 24.5 (active) in [3]; 12.5 (active) in [4]; -1.03 (inactive) in assay [5]; 0.82 (inactive) in assay [6]; 0.264 in [7]. Moreover, the z-score in assay [8] was -0.499 (inactive); in assay [9] it was 1.02 (inactive); in [10], -0.273; in assay [11], 0.623; in assay [12] it was 0.469; in assay [13] it was -0.677. Further, the z-score in [14] is 0.565; in [15], 0.474; in assay [16] it was -0.659; in [17] it was -0.652 (inactive); in assay [18], 0.278; in [19], -0.241. In [20], the z-score is 0.331 (inactive). Besides, the composite z-score in [2] was -0.717.

Source of the values: PubChem BioAssay.
